Assay [1] in a line: NCI Yeast Anticancer Drug Screen. Data for the rad50 strain (AID 155).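 Further: 0% = growth of vehicle-only cultures of the same strain.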 Conditions: S. cerevisiae rad50 strain growth inhibition, stronger effect = higher value. The method, boiled down: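 Inhibition values express reduced yeast growth in compound-treated cultures relative to vehicle-treated controls.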
The nature of assay [2]: NCI Yeast Anticancer Drug Screen. Data for the mec2-1 strain (AID 157). The following applies: S. cerevisiae mec2-1 strain, stronger effect = higher value. The procedure, abridged:
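Test agents were screened against the mec2-1 yeast strain, with defined DNA repair or cell cycle alteration. Growth was scored as inhibition against vehicle-only controls.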

Assay [3] is described as follows: NCI Yeast Anticancer Drug Screen. Data for the sgs1 mgt1 strain (AID 161).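 Further: 0% = growth of cultures given vehicle only.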 Conditions: S. cerevisiae sgs1 mgt1 strain, stronger effect = higher value. The procedure, abridged:
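Test agents were incubated with a DNA-repair-mutant yeast strain. Growth was then read and compared against vehicle-treated controls.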

Assay [4] in a line: NCI Yeast Anticancer Drug Screen. Data for the cln2 rad14 strain (AID 165).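 Further: 0% = growth equal to vehicle treated cultures.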 Conditions: S. cerevisiae cln2 rad14 strain, stronger effect = higher value. The method, boiled down: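 Growth of compound-exposed yeast (cln2 rad14 genotype) measured and expressed as inhibition relative to vehicle.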
The nature of assay [5]: NCI Yeast Anticancer Drug Screen. Data for the bub3 strain (AID 167). Conditions: S. cerevisiae bub3 mutant strain, stronger effect = higher value. The method, boiled down:
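Steps: expose the mutant yeast strain to compound; grow alongside vehicle-treated cultures; measure growth; express inhibition against the vehicle cultures.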

Assay [6] in a line: NCI Yeast Anticancer Drug Screen. Data for the mlh1 rad18 strain (AID 175). The following applies: S. cerevisiae mlh1 rad18 strain growth inhibition, stronger effect = higher value. The method, boiled down:
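In this whole-cell yeast screen, a strain with altered DNA damage repair is challenged with compound, and its growth is measured against matched vehicle-treated controls.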

Where [7] appears, read: at 5.0 µM (retest, dose inferred, filed as 0.5).
Setting [8] is: at 50.0 µM (retest, dose inferred, filed as 5.0).

SMILES strings stand for the structures. Compounds without any hit were thinned out: in the full panel of roughly 79,000, 15% have a hit. Values without a mark were called inactive. Active and inactive are the calls of the source. No stated cut-off is given here; in the data, active means growth inhibition above about 70%; inactive means the rest.

Regarding `O=[N+]([O-])c1ccc(NS(=O)(=O)c2ccccc2)c(NS(=O)(=O)c2ccccc2)c1`, the growth inhibition was 15% in assay [1] (setting [7]); 75% (active) in assay [1] (setting [8]); 81.5% (active) in assay [1] (at 50.0 µM); 14% in assay [2] (setting [7]); 76% (active) in assay [2] (setting [8]); 73.4% (active) in assay [2] (at 50.0 µM). For the same compound, the growth inhibition in assay [3] (setting [7]) is 20%; in assay [3] (setting [8]) it was 81% (active); in assay [3] (at 50.0 µM), 83.2% (active); in assay [4] (setting [7]) it was 27%; in assay [4] (setting [8]), 32%; in assay [4] (at 50.0 µM), 82.1% (active). Moreover, the growth inhibition is 6% in assay [5] (setting [7]); 43% in assay [5] (setting [8]); 80.1% (active) in assay [5] (at 50.0 µM); 11% in assay [6] (setting [7]); 90% (active) in assay [6] (setting [8]); 71.7% (active) in assay [6] (at 50.0 µM).

Regarding `CCC(=O)c1cc2ccccc2c2ccccc12`, the growth inhibition was 4% in assay [1] (setting [7]); 44% in assay [1] (setting [8]); 66.3% in assay [1] (at 50.0 µM); 0% in assay [2] (setting [7]); 20% in assay [2] (setting [8]); 39% in assay [2] (at 50.0 µM). Besides, the growth inhibition in assay [3] (setting [7]) is 0%; in assay [3] (setting [8]), 40%; in assay [3] (at 50.0 µM), 37.3%; in assay [4] (setting [7]), -3%; in assay [4] (setting [8]) it was 0%; in assay [4] (at 50.0 µM), 9.9%. Further, the growth inhibition in assay [5] (setting [7]) is 5%; in assay [5] (setting [8]), 74% (active); in assay [5] (at 50.0 µM) it was 75.8% (active); in assay [6] (setting [7]), -2%; in assay [6] (setting [8]), 61%; in assay [6] (at 50.0 µM), 41.5%.

`Fc1cccc(CSc2ncnc3c2ncn3C2CCCS2)c1` (stereo not given): the growth inhibition was 4% in assay [1] (setting [7]); 70% (active) in assay [1] (setting [8]); 84.9% (active) in assay [1] (at 50.0 µM); 1% in assay [2] (setting [7]); 87% (active) in assay [2] (setting [8]); 90% (active) in assay [2] (at 50.0 µM). For the same compound, the growth inhibition in assay [3] (setting [7]) is 6%; in assay [3] (setting [8]) it was 92% (active); in assay [3] (at 50.0 µM), 93.3% (active); in assay [4] (setting [7]), 26%; in assay [4] (setting [8]), 87% (active); in assay [4] (at 50.0 µM), 82% (active). The growth inhibition is 1% in assay [5] (setting [7]); 82% (active) in assay [5] (setting [8]); 90% (active) in assay [5] (at 50.0 µM); 3% in assay [6] (setting [7]); 88% (active) in assay [6] (setting [8]); 92.5% (active) in assay [6] (at 50.0 µM).

Consider `CCCCCCCCCCCC(O)=C1C(=O)CC(O)CC1=O` (stereo not given), for which the growth inhibition in assay [1] (setting [7]) was 33%; in assay [1] (setting [8]) it was 88% (active); in assay [1] (at 50.0 µM), 88.3% (active); in assay [2] (setting [7]) it was 25%; in assay [2] (setting [8]) it was 97% (active); in assay [2] (at 50.0 µM), 91.6% (active). Also, the growth inhibition in assay [3] (setting [7]) was 48%; in assay [3] (setting [8]), 98% (active); in assay [3] (at 50.0 µM), 91% (active); in assay [4] (setting [7]) it was 40%; in assay [4] (setting [8]) it was 91% (active); in assay [4] (at 50.0 µM), 90.3% (active). For the same compound, the growth inhibition in assay [5] (setting [7]) is 42%; in assay [5] (setting [8]) it was 97% (active); in assay [5] (at 50.0 µM), 89.7% (active); in assay [6] (setting [7]), 46%; in assay [6] (setting [8]), 96% (active); in assay [6] (at 50.0 µM), 82.8% (active).

Turning to `O=C(OCc1ccccc1)c1ccccc1Cl`, the growth inhibition in assay [1] (setting [7]) was 3%; in assay [1] (setting [8]) it was 21%; in assay [1] (at 50.0 µM), 50.4%; in assay [2] (setting [7]), -3%; in assay [2] (setting [8]), 0%; in assay [2] (at 50.0 µM) it was 14.1%. Also, the growth inhibition in assay [3] (setting [7]) was 2%; in assay [3] (setting [8]), 14%; in assay [3] (at 50.0 µM) it was 40.2%; in assay [4] (setting [7]), 4%; in assay [4] (setting [8]), -11%; in assay [4] (at 50.0 µM), -18.6%. Also, the growth inhibition was 10% in assay [5] (setting [7]); 19% in assay [5] (setting [8]); 30.9% in assay [5] (at 50.0 µM); 3% in assay [6] (setting [7]); 14% in assay [6] (setting [8]); 82.8% (active) in assay [6] (at 50.0 µM).

For the compound `COc1ccc(Cc2c3ccccc3cc[n+]2C)cc1Oc1ccc(Cc2c3ccccc3cc[n+]2C)cc1`, the growth inhibition in assay [1] (setting [7]) is 2%; in assay [1] (setting [8]) it was 87% (active); in assay [1] (at 50.0 µM) it was 51.5%; in assay [2] (setting [7]) it was -1%; in assay [2] (setting [8]), 92% (active); in assay [2] (at 50.0 µM), 43.8%. Besides, the growth inhibition in assay [3] (setting [7]) was 2%; in assay [3] (setting [8]), 93% (active); in assay [3] (at 50.0 µM), 76.5% (active); in assay [4] (setting [7]), -14%; in assay [4] (setting [8]) it was 84% (active); in assay [4] (at 50.0 µM), -26.7%. Besides, the growth inhibition in assay [5] (setting [7]) is -2%; in assay [5] (setting [8]), 96% (active); in assay [5] (at 50.0 µM), 40.9%; in assay [6] (setting [7]) it was -2%; in assay [6] (setting [8]), 96% (active); in assay [6] (at 50.0 µM), 85.9% (active).

For the compound `C/C=C(/CCC1NCCC2c3ccccc3NC12)[Si](C)(C)C` (stereo not given), the growth inhibition was 1% in assay [1] (setting [7]); 8% in assay [1] (setting [8]); 10.2% in assay [1] (at 50.0 µM); -5% in assay [2] (setting [7]); 8% in assay [2] (setting [8]); 7.15% in assay [2] (at 50.0 µM). For the same compound, the growth inhibition was -2% in assay [3] (setting [7]); 37% in assay [3] (setting [8]); 59.6% in assay [3] (at 50.0 µM); -5% in assay [4] (setting [7]); 0% in assay [4] (setting [8]); 0.15% in assay [4] (at 50.0 µM). For the same compound, the growth inhibition in assay [5] (setting [7]) is -3%; in assay [5] (setting [8]) it was 15%; in assay [5] (at 50.0 µM) it was 5.6%; in assay [6] (setting [7]), -4%; in assay [6] (setting [8]) it was 37%; in assay [6] (at 50.0 µM), 44.5%.

For the compound `CN1C=C(C#N)CCC1Sc1ccc(Cl)cc1` (stereo not given), the growth inhibition was -7% in assay [1] (setting [7]); 38% in assay [1] (setting [8]); 58.1% in assay [1] (at 50.0 µM); 5% in assay [2] (setting [7]); 65% in assay [2] (setting [8]); 58.6% in assay [2] (at 50.0 µM). Besides, the growth inhibition in assay [3] (setting [7]) was 3%; in assay [3] (setting [8]), 54%; in assay [3] (at 50.0 µM) it was 92.6% (active); in assay [4] (setting [7]), -3%; in assay [4] (setting [8]) it was 11%; in assay [4] (at 50.0 µM), 76.8% (active). In addition, the growth inhibition is -4% in assay [5] (setting [7]); 60% in assay [5] (setting [8]); 59.3% in assay [5] (at 50.0 µM); 22% in assay [6] (setting [7]); 82% (active) in assay [6] (setting [8]); 86.9% (active) in assay [6] (at 50.0 µM).

`O=C(O)CC1c2ccc3ccccc3c2CCC1c1ccccc1` (stereo not given): the growth inhibition is 74% (active) in assay [1] (setting [7]); 99% (active) in assay [1] (setting [8]); 99.6% (active) in assay [1] (at 50.0 µM); 44% in assay [2] (setting [7]); 99% (active) in assay [2] (setting [8]); 99.6% (active) in assay [2] (at 50.0 µM). The growth inhibition was 68% in assay [3] (setting [7]); 99% (active) in assay [3] (setting [8]); 99.7% (active) in assay [3] (at 50.0 µM); 34% in assay [4] (setting [7]); 99% (active) in assay [4] (setting [8]); 99.5% (active) in assay [4] (at 50.0 µM). Moreover, the growth inhibition in assay [5] (setting [7]) is 30%; in assay [5] (setting [8]), 99% (active); in assay [5] (at 50.0 µM), 99.5% (active); in assay [6] (setting [7]), 78% (active); in assay [6] (setting [8]) it was 99% (active); in assay [6] (at 50.0 µM), 99.5% (active).

`O=C(c1ccc(Oc2ccccc2)cc1)C(C(c1ccccc1)N1CCOCC1)N1CCOCC1` (stereo not given): the growth inhibition was -5% in assay [1] (setting [7]); 35% in assay [1] (setting [8]); 61.1% in assay [1] (at 50.0 µM); 12% in assay [2] (setting [7]); 59% in assay [2] (setting [8]); 62.9% in assay [2] (at 50.0 µM). Further, the growth inhibition in assay [3] (setting [7]) is -9%; in assay [3] (setting [8]) it was 81% (active); in assay [3] (at 50.0 µM), 88.8% (active); in assay [4] (setting [7]) it was -3%; in assay [4] (setting [8]) it was -1%; in assay [4] (at 50.0 µM) it was 54.4%. In addition, the growth inhibition was 0% in assay [5] (setting [7]); 61% in assay [5] (setting [8]); 73% (active) in assay [5] (at 50.0 µM); 20% in assay [6] (setting [7]); 60% in assay [6] (setting [8]); 75.4% (active) in assay [6] (at 50.0 µM).

Source of the values: PubChem BioAssay (NCI).
